TROY signal inh = blocks TROY-dependent signaling in reporter cells. Q293 LMP1-TROYcd NF-kB luciferase reporter, 4 h. inhibition, % at 10 µM. 360,000 tested, 0.98% active;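 active = compounds whose plate-normalised and pattern-corrected inhibition of the luciferase reporter signal at the single screening dose is 50% or more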
HIF-2a block = HIF-2a inhibition; AID 624352; 786-0 RCC cells HIF-2a reporter, luciferase luminescence, overnight; 360,000 tested, 0.72% active; inhibition, % at 18.8 µM;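 active = inhibition of the luminescence signal of 40% or more relative to plate controls, in a single-dose primary screen at 18.75 µM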
Peg3 promoter = reduces Peg3 promoter-driven luciferase expression in HeLa. inhibition, % at 20 µM. HeLa PEG-Prom luciferase reporter, luminescence, overnight. 360,000 tested, 1.7% active;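 active = inhibition of at least 50% at 20 µM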
KKLEB cytotox = CF airway cell cytotoxicity counter-screen; KKLEB CF airway cells viability, ATPlite luminescence, overnight; stronger effect = lower value; cells stimulated with P. aeruginosa culture filtrate; AID 602141; 360,000 tested, 0.36% active; activity change (cytotoxicity), % at 5 µM;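 active = corrected activity change at or below -50% at 5 µM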
TWEAK Fn14 block = inhibitors of TWEAK-Fn14 interaction signaling. TWEAK-stimulated Fn14 reporter cells, luciferase luminescence, 8 h. inhibition, % at 10 µM. 360,000 tested, 2% active; in the data active = inhibition above about 50%
CF NFkB block = cystic fibrosis NF-kB activation inhibition | KKLEB NF-kB-GFP reporter, PAF-induced, GFP fluorescence overnight | inhibition, % at 5 µM | 360,000 tested, 0.86% active;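 active = at least 50% inhibition at 5 µM, scaled per plate between neutral and stimulator controls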;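 also: PAF is a Pseudomonas aeruginosa culture filtrate used as stimulus; plate controls were PAF-stimulated DMSO wells for no effect and unstimulated DMSO wells for full effect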
CF NFkB conf = CF NF-kB inhibition confirmation, single concentration; shares compounds with CF NFkB block; KKLEB CF airway cells, PAF-induced NF-kB-GFP fluorescence, overnight; inhibition, % at 5 µM; 1,300 tested, 64% active; in the data active = inhibition above about 40%;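 also: stimulus PAF is a Pseudomonas aeruginosa filtrate and not platelet activating factor; plate controls were DMSO wells with stimulus for no effect and unstimulated DMSO wells for full effect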
Starred values were filed as active, the others as inactive; / = no result given. Hits are enriched below; roughly 4% of the tested compounds scored in any of these assays.

SMILES | TROY signal inh | HIF-2a block | Peg3 promoter | KKLEB cytotox | TWEAK Fn14 block | CF NFkB block | CF NFkB conf
COc1ccc2cc(C(N)=O)c(=Nc3ccc(C)cc3)oc2c1 | 7.1 | -215.1 | -166.1 | -13.7 | 66.8* | 62.9* | 95.9*
Cc1[nH]nc2c1C(c1cccs1)C(C#N)=C(N)O2 (configuration not stated) | 8.2 | 26.4 | 15.8 | -10.9 | 4.8 | 5.3 | /
O=C(NC1=NCCS1)c1ccccc1Br | 13.5 | 5.6 | -18.4 | -10.6 | -14.0 | -3.3 | /
C=C1C(=O)O[C@@]23[C@H]1CC[C@@H](C)[C@@H]2CC[C@@]1(C)O[C@@H]31 | 3.6 | 18.7 | -102.2 | 3.6 | 48.3 | 53.5* | 70.5*
CCn1c(=O)c2c(cnn2C)c2ccccc21 | 43.0 | 16.8 | 4.2 | -14.9 | 58.1* | 71.8* | 77.9*
CCOc1ccc2nc(SC3CC(=O)N(c4ccc(OC)cc4OC)C3=O)sc2c1 (configuration not stated) | -17.1 | -106.8 | -45.7 | -8.3 | -33.8 | 16.3 | /
CCCCN(CCCC)c1ncnc2nc[nH]c12 | 33.1 | 33.6 | 6.1 | -18.6 | 58.5* | 52.9* | 69.8*
C=CCOc1c(OC)cc(/C=N/Nc2cccc(C(=O)O)c2)c(Br)c1Br | -39.1 | -199.4 | -141.2 | -36.3 | -48.5 | 62.2* | 67.4*
COc1ccccc1-c1cc(NC=O)c2ncc(-c3cccc(C(C)=O)c3)n2c1 | 3.9 | -29.3 | 42.3 | -19.0 | 46.9 | 59.1* | 44.4*
COc1ccccc1C(=O)NCCn1cc(SCC(=O)NCC2CCCO2)c2ccccc21 (configuration not stated) | -0.3 | 10.9 | 8.4 | 5.9 | 9.5 | 3.0 | /
CCn1c(=O)cc(C(=O)OC)sc1=Nc1ccc(F)c(F)c1 | 4.9 | 11.2 | 64.9* | -20.8 | 46.1 | 50.5* | 23.7
CCCCNc1c(-c2cccc(-c3ccc(OC)cc3)c2)nc2ccc(C)cn12 | 31.8 | -162.9 | 68.8* | -23.3 | 0.1 | 68.3* | 91.2*
CN(C(=O)c1cc(COc2ccc(F)c(F)c2)on1)C1CCOC1 (configuration not stated) | -36.2 | -73.5 | -89.7 | 3.5 | 23.4 | -6.4 | /
COC(=O)c1ccc2nc(-c3ccco3)c(Cc3ccccc3)n2c1 | -10.9 | -17.4 | -35.5 | -8.5 | 34.3 | 53.9* | 10.0
O=C(CNC(=S)N(Cc1ccc(F)cc1)C1CCCCC1)NC1CC1 | 13.8 | 10.4 | 14.2 | 9.3 | 1.7 | -9.2 | /
COc1ccc(Cl)cc1S(=O)(=O)Nc1ccc(Cl)cn1 | 3.3 | 17.2 | 17.7 | -8.5 | 3.5 | 6.7 | /
Cc1[nH]c2ccccc2c1C(=O)CSc1ccccc1 | -60.9 | -172.3 | -126.4 | 0.4 | -14.6 | -3.6 | /
COCCN(CCOC)c1nc(-c2ccc(C)cc2)nc2ccccc12 | -25.9 | -47.3 | -3.6 | -14.2 | -7.2 | -4.0 | /
COc1ccc(-n2nnnc2SCC(=O)Nc2ccc3c(c2)OCCO3)c(OC)c1 | 24.7 | -86.7 | -9.1 | 2.6 | 12.6 | 6.8 | /
COc1ccc(-c2cc(NC=O)c3ncc(-c4cc(OC)c(OC)c(OC)c4)n3c2)cc1 | 11.8 | -29.9 | -1.5 | -28.5 | 25.4 | 51.8* | 69.7*
FC(F)(F)c1nnc2c(Sc3ccccc3)nc3ccccc3n12 | -24.0 | -60.5 | 2.5 | 11.0 | 11.6 | 78.6* | 84.2*
Oc1cc(NCc2ccc(F)cc2)cc2cccnc12 | -12.1 | 0.9 | 8.0 | 25.1 | -2.5 | 51.2* | 39.5
Cc1ccc(Cc2cnc(NC(=O)/C(C#N)=C/c3ccc(-c4ccccc4[N+](=O)[O-])o3)s2)cc1 | 7.9 | 10.5 | 36.4 | -49.6 | 13.7 | 51.5* | -1.9
CCN(C(=O)c1cc(S(=O)(=O)N2CCCCC2)c[nH]1)c1ccc(OC)cc1 | 22.9 | 13.0 | 12.6 | -11.9 | 31.1 | 50.4* | 45.8*
CC(C)(C)NC(=S)NCc1cccnc1 | -10.9 | -7.5 | -3.8 | 4.3 | 8.2 | -4.0 | /
SMILES | TROY signal inh | HIF-2a block | Peg3 promoter | KKLEB cytotox | TWEAK Fn14 block | CF NFkB block | CF NFkB conf
NS(=O)(=O)c1ccc(CCNC(=O)c2ccc(C#CC3(O)CCCCC3)cc2)cc1 | 56.2* | -13.6 | 87.2* | 3.4 | 26.9 | 81.2* | 80.3*
CCN(CC)CCN(C(=O)CCS(=O)(=O)c1ccccc1)c1nc2cc3c(cc2s1)OCO3 | 13.4 | 11.7 | 31.2 | -7.4 | 20.9 | 53.3* | 2.9
CCc1cc2c(=O)n(Cc3ccco3)c(SCc3c(C)noc3C)nc2s1 | 9.1 | -8.2 | 31.4 | -28.5 | 13.7 | -72.6 | /
CC(C)CC1NC(=S)N(Cc2ccccc2)C1=O (configuration not stated) | 2.4 | -10.6 | 98.7* | -17.0 | -2.6 | 58.4* | 9.7
CNc1ccc2ncc(-c3cccc(C(=O)N(C)C)c3)n2n1 | 52.6* | 8.9 | 23.1 | -10.9 | 87.0* | 85.6* | 98.4*
CCCCCC1CC(/C(C)=N/NC(N)=O)OC1=O (configuration not stated) | -11.5 | 10.5 | 5.3 | -11.5 | -7.3 | 16.9 | /
COc1cc2c(c(OC)c1OC)-c1ccc(SC)c(=O)cc1C(NC(=O)C(F)(F)F)CC2 (configuration not stated) | 7.4 | 16.1 | -32.6 | -17.1 | 0.9 | 56.2* | 83.8*
NC(=O)c1nsc(C(=O)N(c2ccccc2)C(C(=O)NCc2ccc(F)cc2)c2ccc(O)cc2)c1N (configuration not stated) | -0.5 | 20.4 | 55.1* | -9.6 | 22.3 | 52.0* | 74.3*
COc1cccc2c(SCC(=O)N/N=C/c3ccccc3)cc(C)nc12 | 7.0 | 31.3 | 27.4 | -29.0 | 21.1 | 54.5* | 60.6*
Cc1nc2ccc(NC(=S)NC3CC3)cc2nc1C | 5.4 | -6.7 | -8.7 | -2.5 | -12.9 | -6.0 | /
CCOC(=O)Oc1c(OC)cc(C(=O)O[C@@H]2C[C@@H]3CN4CCc5c([nH]c6cc(OC)ccc56)[C@H]4C[C@@H]3[C@H](C(=O)OC)[C@H]2OC)cc1OC | 22.0 | 15.4 | 25.6 | 10.8 | 49.5 | 77.4* | 87.1*
CCCNc1ccc(C(=O)OCC)cc1[N+](=O)[O-] | -29.2 | -279.1 | -336.0 | 3.7 | -15.5 | 8.6 | /
CC(C)(C)c1cc(NC(=O)c2cccs2)no1 | -1.0 | -206.1 | -217.8 | -1.7 | 25.5 | 9.8 | /
Cc1ccn2c(NC3CCCC3)c(-c3ccncc3)nc2c1 | -4.2 | 9.4 | 19.5 | -3.6 | -0.7 | -3.2 | /
Clc1ccc(Cc2nc(-c3ccncc3)no2)cc1 | 4.9 | -53.4 | -19.4 | -4.3 | -3.6 | 13.8 | /
